From PubChem
In the library only some 3.4% were active in any assay of this set; here they are far more common.
PP1 inh: counter-screen for PP5 inhibitors: inhibitors of human PP1-alpha; P62136; 0.9% of 320,000 active; AID 2235; inhibition, % at 6.7 µM; purified PP1alpha, OMFP fluorescence;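 active = inhibition above the mean inhibition of all tested compounds plus 3 SD, computed separately for each screening campaign, cut at about 15% in these data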
PAFAH1B2 inh: inhibitors of human PAFAH1B2; P68402; recombinant PAFAH1B2, FP-rhodamine activity probe, fluorescence polarization; inhibition, % at 3.39 µM; 1.2% of 340,000 active; AID 492953;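 active = inhibition above the mean of all tested compounds plus 3 SD, cut at about 24% in these data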
PAFAH2 inh: PAFAH2 (human) inhibition. recombinant PAFAH2, FP-rhodamine activity probe, fluorescence polarization. 0.99% of 340,000 active. Q99487. inhibition, % at 3.39 µM;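 active = inhibition above the mean over all tested compounds plus 3 SD, cut at about 30% in these data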;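 also: inhibitors block probe labeling of enzyme so polarization drops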
PAFAH1B3 FP inh: blocks human PAF acetylhydrolase 1B catalytic subunit 3; Q15102; recombinant PAFAH1B3, FP-rhodamine probe, fluorescence polarization; inhibition, % at 3.39 µM; 0.28% of 340,000 active;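 active = inhibition above the screen-wide average of all tested compounds plus 3 SD, cut at about 25% in these data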
PP5 inh: blocks human protein phosphatase 5 activity. purified PP5c, OMFP substrate fluorescence. inhibition, % at 6.7 µM. 0.18% of 320,000 active. AID 1987;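 active = inhibition above the campaign's mean inhibition across all tested compounds plus 3 SD, cut at about 9.5% in these data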
Target sequence (P53041 whole entry, looked up): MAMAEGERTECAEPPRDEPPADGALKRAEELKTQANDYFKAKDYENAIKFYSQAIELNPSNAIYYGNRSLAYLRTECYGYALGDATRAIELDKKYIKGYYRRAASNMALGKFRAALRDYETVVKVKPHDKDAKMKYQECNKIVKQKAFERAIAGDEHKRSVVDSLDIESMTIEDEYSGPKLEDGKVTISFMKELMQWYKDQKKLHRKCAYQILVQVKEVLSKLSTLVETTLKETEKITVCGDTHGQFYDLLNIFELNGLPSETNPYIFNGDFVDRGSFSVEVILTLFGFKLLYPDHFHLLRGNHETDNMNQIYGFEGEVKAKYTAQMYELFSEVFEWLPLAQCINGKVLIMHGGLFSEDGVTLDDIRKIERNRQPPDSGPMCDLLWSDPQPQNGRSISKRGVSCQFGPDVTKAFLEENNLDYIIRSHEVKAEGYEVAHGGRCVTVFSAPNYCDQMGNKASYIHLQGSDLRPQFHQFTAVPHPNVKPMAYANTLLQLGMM
pPAFAH inh: inhibitors of human plasma PAF acetylhydrolase (pPAFAH); recombinant pPAFAH, FP-rhodamine probe fluorescence polarization; inhibition, % at 3.39 µM; 1.5% of 330,000 active; AID 463082;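 active = inhibition above the mean inhibition across the screen plus 3 SD, cut at about 25% in these data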;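 also: inhibitors block binding of the rhodamine activity-based probe so polarization drops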
PAFAH1B3 confirm: PAFAH1B3 (human) inhibition, confirmed; shares compounds with PAFAH1B3 FP inh; 30% of 390 active; inhibition, % at 3.39 µM; recombinant PAFAH1B3, FP-Rh activity-based probe, fluorescence polarization;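 active = average inhibition over triplicate runs above the hit cutoff set in the earlier primary screen, cut at about 25% in these data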
A number is an active result; – = inactive; · = no result given; ! = not confirmed by another sample.

SMILES | PP1 inh | PAFAH1B2 inh | PAFAH2 inh | PAFAH1B3 FP inh | PP5 inh | pPAFAH inh | PAFAH1B3 confirm
O=S(=O)(Cc1ccccc1)N1CCn2c(nc3ccccc32)C1 | – | – | – | – | – | – | ·
O=C(CSc1ncc(S(=O)(=O)c2ccccc2)c(=O)[nH]1)Nc1ccccc1Cl | – | – | – | 56.3 | – | – | 50.8
COc1ccc2c(c1)CC=C1C2CCC2(C)C(=O)C(=NO)CC12 (stereo not drawn) | · | – | – | 33.3 | · | · | 29.1
COc1ccc(S(=O)(=O)N(CC(=O)NCc2ccco2)c2ccccc2)cc1 | – | – | – | – | – | – | ·
NC(=O)CC(NC(=O)Cc1cccc2ccccc12)c1ccc(NC2CCCC2)c([N+](=O)[O-])c1 (stereo not drawn) | · | – | – | – | · | · | ·
COc1cccc(Cn2c(=O)c3ccccc3n3nc(C)cc23)c1 | – | – | – | – | – | – | ·
NS(=O)(=O)c1ccc(NC(=O)COC(=O)CCC2CCCC2)cc1 | – | – | – | – | – | – | ·
Cc1cccc(C(=O)Oc2ccc(/C=N/NC(=O)c3cc(O)cc(O)c3)cc2)c1 | · | – | – | 26.3 | · | · | –
CCOc1ccc(S(=O)(=O)Nc2cccc(C(=O)NCCCN3CCOCC3)c2)cc1 | – | – | – | – | – | – | ·
Cn1ncc(C#N)c1NC(=O)C1CC(c2ccc(Cl)cc2)=NO1 (stereo not drawn) | – | – | – | – | – | – | ·
O=C(CCl)Nc1c(C(=O)Nc2ccc3c(c2)OCCO3)oc2ccccc12 | – | – | – | 25.9 | – | – | 29.8
N#CC(C#N)=C1C=C2C=C(N3CCOCC3)CCC2CC1 (stereo not drawn) | · | – | – | 34.0 | · | · | –
COc1ccc(N2CS(=O)CC2=O)cc1 (stereo not drawn) | – | – | – | 42.9 | – | – | –
COCCN(C(=O)CNC(=O)c1ccco1)C(C(=O)NC1CCCC1)c1ccc(OC)c(OC)c1 (stereo not drawn) | – | – | – | – | – | – | ·
Cc1cc2c(N=O)c(NO)ccc2[nH]1 | – | – | – | 44.2 | – | – | 34.9
CC(Nc1cccc2ccccc12)C(=O)N/N=C/c1ccccn1 (stereo not drawn) | – | – | – | 36.2 | – | – | –
Cn1c(CN2CCN(c3ccc(Cl)cc3)CC2)nc2ccccc21 | – | – | – | – | – | – | ·
O=C(CN1CCCc2ccccc21)N/N=C/c1c(O)ccc2ccccc12 | – | – | – | 30.8 | – | – | –
NNC(=O)/C(=N/Nc1ccccc1)S(=O)(=O)c1ccc(Cl)cc1 | – | – | – | 40.2 | – | – | 37.5
Cc1ccc(C(=O)NCCNC(=O)c2ccco2)cn1 | – | – | – | – | – | – | ·
CC1=NN(c2nc(-c3ccc(C)cc3)cs2)C(=O)C1N=Nc1cccc(O)c1 (stereo not drawn) | – | – | – | 26.4 | – | – | –
Cc1cn2c(N)c(C=C3C=C(Cl)C(=O)C(Cl)=C3)c(=O)nc2s1 | · | – | – | 35.4 | · | · | –
Cc1cccc(-n2c(C)cc(/C=C3\NC(=O)NC3=O)c2C)c1 | – | – | – | – | – | – | ·
Cc1ccc(C(=O)C2=C(O)C(=O)N(Cc3ccco3)C2c2ccc(N(C)C)cc2)o1 (stereo not drawn) | – | – | – | – | – | – | ·
CNCCCC12CCC(c3ccccc31)c1ccccc12 | – | – | – | 50.2! | – | – | –
SMILES | PP1 inh | PAFAH1B2 inh | PAFAH2 inh | PAFAH1B3 FP inh | PP5 inh | pPAFAH inh | PAFAH1B3 confirm
Cc1nc(N)sc1-c1csc(Nc2cccc(C(=O)O)c2)n1 | · | – | – | 29.1 | · | · | –
Cc1ccc(C(=O)N2CCN(c3ccccc3F)CC2)cc1S(=O)(=O)N1CCOCC1 | – | – | – | – | – | – | ·
CCOC(=O)N1CCN(C(=O)COc2cc(=O)n(C)c3ccccc23)CC1 | – | – | – | – | – | – | ·
COc1cc2c(cc1OC)CN(CCC(=O)c1ccc(Br)cc1)CC2 | – | – | – | 32.7 | – | – | 27.8
Cc1cc(-c2ccccc2)nc(N/N=C/c2ccc(O)cc2O)n1 | – | – | – | – | – | – | ·
COc1cccc(N2CCN(CC(=O)Nc3ccc(SC(F)F)cc3)CC2)c1 | – | – | – | – | – | – | ·
CC(C)C(NC(=O)c1ccco1)C(=O)OCC(=O)N1CC(=O)Nc2ccccc21 (stereo not drawn) | · | – | – | – | · | · | ·
O=C(Nc1ccc(NC(=O)C2CC2)nc1)c1cnccn1 | – | – | – | – | – | – | ·
Cc1ccc(-n2[nH]c(C)c(/C=N/NC(=O)c3ccc(O)cc3O)c2=O)cc1 | – | – | – | 26.7 | – | – | –
COCC(=O)OC1CCn2c1nc1c2C(=O)C(C)=C(NC(C)=O)C1=O (stereo not drawn) | · | – | – | 69.2 | · | · | 54.7
CC(=O)NC(c1ccc(Cl)cc1Cl)c1ccc2cccnc2c1O (stereo not drawn) | · | – | – | – | · | · | ·
O=C(NNc1cc(Cl)ccc1Cl)c1cccs1 | – | · | · | · | – | – | ·
Cc1cccc(C(=O)N[C@H](C(=O)OCc2cc(=O)n3c(n2)sc2ccccc23)C(C)C)c1 | – | – | – | – | – | – | ·
O=C1C=C(O)c2[nH]c(=O)ccc2C1=O | · | – | – | 53.2 | · | · | –
O=C1C(Cl)=C(Nc2ccccc2)C(=O)c2ccccc21 | – | – | – | 26.0 | – | – | –
O=C(COC(=O)C1CC2C=CC1C2)NCc1ccc(F)cc1 (stereo not drawn) | – | – | – | – | – | – | ·
NS(=O)(=O)c1ccc(-c2ccc(/C=C3\NC(=S)NC3=O)o2)cc1 | – | – | – | 34.0 | – | – | –
Cc1cc(NC(=O)CSCC(=O)Nc2cc(C(F)(F)F)ccc2N2CCCCC2)no1 | · | – | – | – | · | · | ·
O=C1c2ccccc2C(=O)c2c(O)c(O)cc(O)c21 | · | – | – | 39.7 | · | 47.0 | 29.4
O=C(O)c1cccc(NC2=C(Cl)C(=O)c3ccccc3C2=O)c1 | · | – | – | 27.3 | · | · | –
Cc1[nH]c2ccccc2c1CC(=O)O | – | – | – | – | – | – | ·
O=C(O)c1ccc(NC2=C(Cl)C(=O)c3ccccc3C2=O)cc1 | – | – | – | 32.8 | – | – | –
CC(=O)Oc1cccc(N2C(=O)c3cccc4c([N+](=O)[O-])ccc(c34)C2=O)c1 | – | – | – | 28.4 | – | – | 40.5
CCCC(C(=O)NCC1CCCO1)N(Cc1ccco1)C(=O)CNS(=O)(=O)c1ccccc1 (stereo not drawn) | – | – | – | – | – | – | ·
N=C1/C(=C/c2ccc(-c3cccc(C(=O)O)c3)o2)C(=O)N=C2SC(CC(=O)N3CCOCC3)=NN12 | – | – | – | 29.7 | – | – | –
SMILES | PP1 inh | PAFAH1B2 inh | PAFAH2 inh | PAFAH1B3 FP inh | PP5 inh | pPAFAH inh | PAFAH1B3 confirm
O=Nc1c(O)[nH]c2ccc(Cl)cc12 | – | – | – | 25.5 | – | – | 33.8
Cc1cc(C(=O)N/N=C/c2cc(N=Nc3ccccc3)ccc2O)n[nH]1 | 15.5 | – | – | 28.6 | – | – | –
O=C(Cc1ccc(-c2ccccc2)cc1)NC1CCCC1 | – | – | – | – | – | – | ·
OCC#Cc1ncc(C(F)(F)F)cc1Cl | – | – | – | 28.4 | – | – | –
CC(=O)Nc1ccc(NC(=S)NC(=O)/C=C/c2ccc(Cl)cc2)cc1 | – | – | – | – | – | – | ·
O=C1C(N2CCOCC2)=C(n2nnc3ccccc32)C(=O)c2ccccc21 | – | – | – | 51.0 | – | – | 33.7
